Holding throughout (assay): qHTS profiling for inhibitors of Plasmodium falciparum proliferation (AID 504749); note: nearly all actives have a fitted effect of over 60% in size
Common to all, as to conditions: P. falciparum in erythrocytes, SYBR Green DNA, 72 h; series mostly up to 28.7 µM

For test [1], the system named is CP325. In short, it runs like this: (§1)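 SYBR Green fluorescence (ex 485 nm, em 535 nm) reports parasite DNA after 72 h compound exposure of infected red cells at 0.3% parasitemia, 2.5% hematocrit; signal normalized to 0.29 uM artemisinin and vehicle wells.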
In test [2] the test system is CP329. In outline: as §1
Test [3] deals with CP335. In outline: as §1
Test [4] deals with DFO2036. In short, it runs like this: as §1
Test [5] deals with DIV14. In short, it runs like this:
as §1

Test [6] relates to DIV17. In short, it runs like this: as §1
In test [7] the test system is Dd2. In outline:
as §1

In test [8] the test system is ECU. In short, it runs like this:
as §1

In test [9] the test system is FAB9. In short, it runs like this:
as §1

In test [10] the test system is GB4. In short, it runs like this:
as §1

For test [11], the system named is HB3. In short, it runs like this: as §1
In test [12] the test system is ICS. In short, it runs like this:
as §1

In test [13] the test system is JCK. In outline:
as §1

The test system of test [14] is N140. In short, it runs like this:
as §1

Test [15] deals with P93_24. In short, it runs like this: as §1
Test [16] has as its system P94_40. In outline:
as §1

In test [17] the test system is PAD. In short, it runs like this: as §1
The subject of test [18] is PC15. In outline: as §1
The test system of test [19] is PC26. In outline: as §1
Test [20] has as its system DIV30. In outline:
as §1

Inconclusive results are not listed. Active and inactive are the calls of the source. Calls come from the whole dose curve; as a rule, active = well fitted inhibition curve with a large enough effect; inconclusive = small, poorly fitted or top-dose-only effect; inactive = flat fitted curve, though single readings scatter.
Potency is the fitted concentration of half-maximal effect.

For the molecule `CC[C@H](NC(C)C)[C@H](O)c1ccc(O)c2[nH]c(=O)ccc12`, the Potency result in test [1], in test [2], in test [3], in test [4], in test [5] and in [6] was “inactive” each time. Moreover, the Potency result in test [7], in test [8], in [9], in test [10], in test [11] and in test [12] was “inactive” each time. Moreover, the Potency result in test [13], in test [14], in test [15], in test [16], in test [17] and in [18] was “inactive” throughout. In addition, the Potency result in [19] was “inactive”.
As for `CCOC(=O)[C@H](CCc1ccccc1)N[C@H]1CS[C@H](c2cccs2)CN(CC(=O)O)C1=O`, the Potency entry in test [1], in test [2], in [3], in [4], in test [6] and in test [20] was “inactive” throughout. Besides, the Potency result in [7], in test [9], in [11], in test [13], in [18] and in [19] was “inactive” each time.
Regarding `CCCN[C@H]1CCc2nc(N)sc2C1`, the Potency entry in test [1], in [2], in test [3], in test [4], in test [5] and in test [6] was “inactive” in each case. The Potency entry in test [20], in test [7], in [8], in test [9], in test [10] and in test [11] was “inactive” each time. The Potency entry in [12], in test [13], in test [14], in test [15], in [16] and in test [17] was “inactive” in each case. Further, the Potency entry in [18] and in test [19] was “inactive” throughout.
`CC1=NN(c2ccccc2)C(=O)C1`: the Potency result in test [1], in test [2], in test [3], in test [4], in test [5] and in test [6] was “inactive” in each case. The Potency entry in test [20], in test [7], in test [8], in test [9], in test [10] and in test [11] was “inactive” in each case. Moreover, the Potency result in test [13], in [14], in test [15], in test [16], in test [17] and in test [18] was “inactive” each time. For the same molecule, in test [19], the Potency result is “inactive”.
For the molecule `CCCc1nc(C)c2c(=O)[nH]c(-c3cc(S(=O)(=O)N4CCN(CC)CC4)ccc3OCC)nn12`, the Potency result in [1], in test [2], in test [3], in test [4], in [7] and in test [9] was “inactive” in each case. The Potency result in test [10], in test [13], in [16] and in test [19] was “inactive” throughout. In addition, the Potency is 5.36 µM (active) in [5], 10.7 µM (active) in test [6], 4.47 µM (active) in [12] and 8.91 µM (active) in [15].
On to `CC1=CC(=O)c2ccccc2C1=O`, for which the Potency result in test [1], in test [2], in test [3], in test [4], in [20] and in test [7] was “inactive” throughout. Moreover, the Potency result in test [8], in [9], in [11], in test [13], in test [14] and in test [15] was “inactive” throughout. For the same molecule, the Potency entry in [16], in test [17] and in test [19] was “inactive” in each case.
On to `O=c1oc2c(O)c(O)cc3c(=O)oc4c(O)c(O)cc1c4c23`, for which the Potency result in test [1], in [2] and in test [13] was “inactive” throughout. Also, the Potency was 0.849 µM (active) in test [3]; 2 µM (active) in test [7]; 0.849 µM (active) in [10]; 2 µM (active) in test [11]; 0.891 µM (active) in test [12]; 6.31 µM (active) in [18].
As for `S=P(N1CC1)(N1CC1)N1CC1`, the Potency result in test [1], in [2], in [3], in test [4], in test [5] and in test [6] was “inactive” each time. Further, the Potency entry in test [7], in test [8], in test [9], in test [10], in test [11] and in test [12] was “inactive” each time. In addition, the Potency entry in test [13], in test [14], in [15], in test [16], in test [17] and in test [18] was “inactive” in each case. Moreover, in test [19], the Potency entry was “inactive”.
As to `CNNCc1ccc(C(=O)NC(C)C)cc1`, the Potency entry in test [1], in [2], in test [3], in test [4], in [20] and in [7] was “inactive” throughout. The Potency result in test [8], in [9], in test [10], in test [11], in test [13] and in [14] was “inactive” throughout. The Potency result in test [15], in test [16], in [17], in [18] and in [19] was “inactive” each time.
Turning to `COc1nc(N)nc2c1ncn2[C@@H]1O[C@H](CO)[C@@H](O)[C@@H]1O`, the Potency result in [1], in test [2], in [3], in test [4], in [5] and in [6] was “inactive” throughout. Also, the Potency result in test [20], in test [7], in test [8], in test [9], in test [10] and in test [11] was “inactive” throughout. The Potency entry in test [12], in [13], in [14], in test [15], in [16] and in [17] was “inactive” throughout. Also, the Potency result in test [18] and in test [19] was “inactive” throughout.
On to `Nc1ccc(S(=O)(=O)Nc2ccccn2)cc1`, for which the Potency entry in test [1], in test [2], in [3], in test [4], in [5] and in test [6] was “inactive” throughout. In addition, the Potency entry in test [20], in test [7], in test [8], in test [9], in test [10] and in test [11] was “inactive” each time. Moreover, the Potency result in test [12], in [13], in test [14], in test [17], in test [18] and in [19] was “inactive” throughout.
For `COc1ccc(-c2ccc3cc(C(=O)O)ccc3c2)cc1C12CC3CC(CC(C3)C1)C2`, the Potency result in test [1], in test [2], in test [3], in [4], in [5] and in test [6] was “inactive” throughout. The Potency entry in test [20], in test [7], in test [8], in [9], in [10] and in [11] was “inactive” each time. The Potency entry in [13], in [14], in test [15], in test [16], in test [17] and in [18] was “inactive” in each case. For the same molecule, the Potency entry in test [19] is “inactive”.
Turning to `CN1CCN(c2c(F)cc3c(=O)c(C(=O)O)cn(CCF)c3c2F)CC1`, the Potency entry in [1], in test [2], in test [3], in test [4], in test [6] and in test [20] was “inactive” in each case. For the same molecule, the Potency entry in test [7], in test [8], in test [9], in test [10], in test [11] and in test [12] was “inactive” each time. Further, the Potency entry in test [13], in test [14], in test [15], in [16], in test [17] and in test [18] was “inactive” throughout. The Potency result in [19] is “inactive”.
Consider `CCn1cc(C(=O)O)c(=O)c2cc(F)c(N3CCNCC3)nc21`, for which the Potency result in test [1], in [2], in test [3], in test [5], in test [6] and in test [20] was “inactive” in each case. Besides, the Potency result in [8], in test [9], in test [10], in [11], in test [13] and in test [14] was “inactive” each time. The Potency entry in [16], in [17], in [18] and in test [19] was “inactive” throughout.
Turning to `NC(=O)c1cccnc1`, the Potency entry in test [1], in test [2], in [3], in test [4], in test [6] and in test [20] was “inactive” in each case. The Potency entry in [7], in test [8], in test [9], in test [10], in test [11] and in test [12] was “inactive” each time. Besides, the Potency result in [13], in test [14], in [15], in test [16], in [17] and in test [18] was “inactive” throughout. Also, the Potency result in test [19] is “inactive”.
`CCOCC(O)COc1ccc(NC(=O)CC[S+](C)C)cc1` (centres undefined): the Potency result in test [1], in [2], in test [3], in [4], in test [5] and in [6] was “inactive” in each case. For the same molecule, the Potency result in test [20], in [7], in test [8], in test [9], in test [10] and in [11] was “inactive” in each case. Also, the Potency entry in test [13], in [14], in [15], in test [16], in [17] and in test [18] was “inactive” in each case. Moreover, the Potency result in test [19] is “inactive”.

The record behind these values is PubChem BioAssay (NCATS).
